In PubChem BioAssay AID489025 (Southern Research Specialized Biocontainment Screening …, 2010):
Out of some 2,300 compounds screened, about 790 (34%) were called active. The rule behind the calls is not given here. This is one part of the list. Entries with a potency or affinity are not part of this list.

test: THP-1 cell cytotoxicity, dose response, cytotoxicity control for non-replicating M. tuberculosis project (AID 489025); settings: THP-1 cell viability; series mostly up to 40 µM; viability: at the top concentration

| Compound | viability |
| --- | --- |
| CCCc1cc(C(=O)Nc2ccccc2SC)no1 | 103% (inactive) |
| CCOC(=O)c1c(C)nc2cc(C)ccn12 | 91.3% (inactive) |
| Cc1c(-c2ccc(Br)cc2)nc2ccccn12 | 85.7% (inactive) |
| c1ccc(-c2noc(CC3CCCCC3)n2)nc1 | 112% (inactive) |
| CCCCCC1CC(CC(=O)NC(=S)Nc2ccc([N+](=O)[O-])cc2)C(=O)O1 (configuration not stated) | 104% (inactive) |
| O=C(N/N=C/c1ccc[nH]1)c1ccc(Cl)cc1 | 87.8% (inactive) |
| Cc1ccc(-c2nnc(NC3CCCC3)s2)cc1 | 98.3% (inactive) |
| CCOC(=O)COc1cc(N)c(Cl)cc1Cl | 103% (inactive) |
| CCCCc1ccc(NS(=O)(=O)c2c(C)n(C)c(=O)n(C)c2=O)cc1 | 81% (inactive) |
| CN1CCN(/N=C/c2ccc(-c3ccc([N+](=O)[O-])cc3Cl)o2)CC1 | 81.4% (inactive) |
| c1ccc(-c2nnc(SCc3cn4ccsc4n3)o2)cc1 | 111% (inactive) |
| COC(=O)[C@@H](NC(=O)c1cc(COc2cncc(Cl)c2)on1)c1ccccc1 | 97.6% (inactive) |
| CCOC(=O)C1CCN(c2nc3cc(OC)ccc3cc2C#N)CC1 | 104% (inactive) |
| CCCCCCOc1ccc(C(=O)O)cc1C#N | 104% (inactive) |
| N#CC(C(=O)NCc1ccco1)c1nc2ccccc2nc1N1CCOCC1 (configuration not stated) | 94.4% (inactive) |
| Cc1ccc(C)c(NC(=O)COC(=O)c2cc3ccccc3oc2=O)c1 | 89.2% (inactive) |
| CC(C)OC(=O)COc1ccc(-c2ccccc2)cc1 | 113% (inactive) |
| CC(NC(=O)COc1ccc(-c2ccccc2)cc1)C1CCCO1 (configuration not stated) | 88.7% (inactive) |
| COC(=O)c1ccc(CSc2nnc(-c3ccncc3)o2)o1 | 98.5% (inactive) |
| COCCCn1c(=NC(=O)c2ccccc2)c(C#N)cc2c(=O)n3cccc(C)c3nc21 | 116% (inactive) |
| O=C(COC(=O)c1ccccn1)Nc1cccc(Cl)c1Cl | 114% (inactive) |

| Compound | viability |
| --- | --- |
| CN(CCCCOc1ccc(F)cc1)Cc1ccccc1 | 96.6% (inactive) |
| O=C(Nc1ccn(Cc2ccccc2)n1)c1ccc(F)cc1 | 103% (inactive) |
| C=CCN=C1SC(CC)C(=O)N1S(=O)(=O)c1ccc(C)cc1 (configuration not stated) | 91.8% (inactive) |
| Cc1ccc(Sc2ccc(/C=C3/C(=O)NN(c4ccccc4)C3=O)o2)cc1 | 73.6% (inactive) |
| Cc1ccc(N=Nc2c(C)[nH]n(C(N)=S)c2=O)cc1C | 93.5% (inactive) |
| O=[N+]([O-])c1ccccc1C1Nc2cccc3cccc(c23)N1 | 110% (inactive) |
| CCOc1ccc(NCC(=O)c2ccc(C)cc2)cc1 | 85.8% (inactive) |
| Cc1cc(/C=N\NC(=O)c2cccs2)c(C)n1-c1ccc2ncccc2c1 | 76.3% (inactive) |
| NC(N)=N/N=C/c1cccc([N+](=O)[O-])c1O | 103% (inactive) |
| Cc1cccc(Cc2cnc(NC(=O)C3=NCCN3)s2)c1 | 86.2% (inactive) |
| COc1cc(/C=C2/C(=O)NN(c3ccc(Cl)cc3)C2=O)ccc1OC(=O)c1ccco1 | 102% (inactive) |
| COC(=O)C1CC(=O)N(c2ccc(OCc3ccccc3Cl)cc2)C1 (configuration not stated) | 96.5% (inactive) |
| O=C(CCC1CCCCC1)NCc1ccc(F)cc1 | 119% (inactive) |
| Cc1nnc(N/N=C/c2ccc(-c3ccccc3F)o2)n1N | 95.5% (inactive) |
| CN1C(c2ccccc2)CC(=NO)CC1c1ccccc1 (configuration not stated) | 90.4% (inactive) |
| CC(CN1CCOCC1)OC(=O)c1ccc2c(c1)OCCO2 (configuration not stated) | 111% (inactive) |
| O=C(COC(=O)Cc1ccc(Br)cc1)Nc1ccc(N2CCOCC2)cc1 | 122% (inactive) |
| Cc1[nH]n2c(=O)c3c(nc2c1-c1ccccc1)CCCC3 | 80.8% (inactive) |
| N/C(=N\OC(=O)CC1CCCCC1)c1ccncc1 | 96.5% (inactive) |
| CCOC(=O)CN(C#N)c1nc(N(C)C)nc(N(C)C)n1 | 111% (inactive) |
| CCOc1ccc(/C=N/OCC(=O)Nc2ccc3c(c2)OCO3)cc1 | 102% (inactive) |

| Compound | viability |
| --- | --- |
| O=C(N/N=C/c1coc2ccccc2c1=O)c1ccc(Cl)cc1 | 116% (inactive) |
| O=C(N/N=C/c1ccc[nH]1)c1ccc2c(c1)OCO2 | 105% (inactive) |
| O=C(COc1ccc(F)cc1)Nc1ccc2c(c1)OCCO2 | 92.6% (inactive) |
| O=C(NCCc1c[nH]c2ccccc12)c1cc2ccccc2oc1=O | 113% (inactive) |
| Cc1nnc(SCCC(=O)Nc2ccc(Cl)cc2)o1 | 118% (inactive) |
| O=C(Nc1ncc2c(n1)-c1ccccc1OC2)c1ccc(F)cc1 | 104% (inactive) |
| O=C(Cc1ccccc1)Nc1ccc(C(=O)NCC2COc3ccccc3O2)cc1 (configuration not stated) | 90.7% (inactive) |
| COc1ccc(OC(=O)CCc2c[nH]c3ccccc23)cc1 | 104% (inactive) |
| N#Cc1ccc(COC(=O)CCc2c[nH]c3ccccc23)cc1 | 102% (inactive) |
| O=C(COC(=O)CCc1c[nH]c2ccccc12)NCc1ccc2c(c1)OCO2 | 118% (inactive) |
| O=C(COC(=O)CCc1c[nH]c2ccccc12)NCc1ccc(Cl)cc1 | 111% (inactive) |
| Cc1cc(C)c2sc(NC(=O)C3=COCCO3)nc2c1 | 89.5% (inactive) |
| O=c1cc(-c2ccncc2)oc2c1ccc1ccccc12 | 82.8% (inactive) |
| Cc1ccc(N/N=C2\CS(=O)(=O)N(C)c3ccsc32)cc1 | 102% (inactive) |
| CCCCOC(=O)C1CCCC(C(=O)OCCCC)N1 (configuration not stated) | 111% (inactive) |
| CCN1CCC(=NNC(=O)c2ccco2)CC1 | 124% (inactive) |
| CCOC(=O)c1ccc(N=CC2=C(O)CC(C)(C)CC2=O)cc1 | 112% (inactive) |
| CCCn1nnnc1NC(=O)COc1ccc(Br)cc1 | 118% (inactive) |
| CCCn1nnnc1NC(=O)c1cc(Cl)ccc1Cl | 93.2% (inactive) |
| CCOC(=O)C(C)Oc1cc(Cl)c(C=O)cc1OC (configuration not stated) | 108% (inactive) |
